# In PubChem BioAssay (Tox21):
# Values joined by “and” are separate entries in the source; they are usually repeats but may differ in a detail not shown here. Equal values may be shown once. Results filed as inconclusive are left out. A call without a number means that no potency is given here. Where a structure was tested more than once in an assay, its records may differ in their call. Active and inactive are the calls of the source. Unless noted, calls follow the shape of the dose curve; as a rule, active = well fitted curve in the direction sought with a large enough effect in the repeat runs; inconclusive = weak or mixed curves; inactive = no such curve, though single readings can be large; an effect the other way counts as inactive or inconclusive.
# Tests used:
# [1] = qHTS assay to identify small molecule agonists of the hypoxia (HIF-1) signaling pathway - cell viability counter screen (AID 1224844; calls by dose curve; also: nearly all actives have a fitted effect of over 50% in size)
# Outline: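 Multiplexed with the HRE beta-lactamase assay, this viability read used CellTiter-Glo luminescence (30 min, RT) on HRE-bla ME-180 cells treated 17 hrs with compounds in 0.5% dialyzed FBS medium.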
# [2] = qHTS assay to identify small molecule agonists of H2AX (AID 1224845; active = well fitted activation curve with a large enough effect in the signal ratio in the repeat runs, not every such curve was filed as active; the % refers to the signal ratio)
# Outline: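 Wild-type CHO-K1 cells, plated overnight, exposed 3hr at 37C to 15 concentrations (0.76% DMSO final). Lysed, then HTRF anti-pH2AX (S139) cryptate and anti-H2AX-d2 antibodies, 24 hr room temperature; 665/620 nm emission read.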
# [3] = qHTS assay to identify small molecule agonists of the hypoxia (HIF-1) signaling pathway (AID 1224846; active = well fitted activation curve with a large enough effect in the signal ratio in the repeat runs, not every such curve was filed as active; the % refers to the signal ratio)
# Outline: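 Hypoxia-pathway activation was scored as increased beta-lactamase from an HRE-controlled reporter in ME-180 cells; plated at 2,000 cells per well with 0.5% dialyzed FBS, they were exposed 17 hrs to compounds and then given CCF4-AM.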
# [4] = qHTS assay to identify small molecule agonists of H2AX - cell viability counter screen (AID 1224847; calls by dose curve; also: top concentration of the series differs between compounds; nearly all actives have a fitted effect of over 30% in size)
# Outline: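 Quantitative HTS viability measurement: CHO-K1 wild-type cells in serum (10% FBS) medium, short 3 hr drug exposure at 37C with 0.76% DMSO, CellTiter-Glo luminescent detection.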
# [5] = qHTS RealTime-Glo MT Cell Viability Assay in HepG2 cells - 24 hour (AID 1224867); also: nearly all actives have a fitted effect of over 50% in size
# Outline: (§1)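 HepG2 cells (600/well) were dispensed with RealTime-Glo reagents, incubated 5 h at 37 °C, then treated with compounds in DMSO for up to 40 h. Nonlytic NanoLuc luminescence reflecting viable cells was read at each stated time point.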
# [6] = qHTS RealTime-Glo MT Cell Viability Assay in HEK293 cells - 32 hour (AID 1224868); also: top concentration of the series differs between compounds; nearly all actives have a fitted effect of over 50% in size
# Outline: (§2)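 HEK293 cells seeded with NanoLuc/prosubstrate reagent, rested 5 h at 37 C, then dosed and kept at 37 C up to 40 h. Nonlytic real-time luminescence from viable cells read at 0, 8, 16, 24, 32 and 40 h.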
# [7] = A CellTox Green Cytotoxicity Assay to monitor cytotoxicity in HEK293 cells - 0 hour (AID 1224869); also: nearly all actives have a fitted effect of over 50% in size; also: potency is read from the fitted curve at half-maximal effect
# Outline: (§3)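 Seeding of HEK293 cells together with cytotoxicity dye preceded a 5 h incubation at 37 C/5% CO2. Test compounds in DMSO were then added and fluorescence monitored across 40 h.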
# [8] = qHTS RealTime-Glo MT Cell Viability Assay in HepG2 cells - 40 hour (AID 1224870); also: nearly all actives have a fitted effect of over 50% in size
# Outline: (§4)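 HepG2 cells (600/well) mixed with RealTime-Glo MT reagent, settled 5 h at 37 C/5% CO2 before compound addition. Nonlytic NanoLuc luminescence from viable-cell prosubstrate reduction read repeatedly during 40 h treatment at 37 C.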
# [9] = A CellTox Green Cytotoxicity Assay to monitor cytotoxicity in HEK293 cells - 40 hour (AID 1224871); also: nearly all actives have a fitted effect of over 45% in size; also: potency is read from the fitted curve at half-maximal effect
# Outline: as §3
# [10] = qHTS RealTime-Glo MT Cell Viability Assay in HEK293 cells - 16 hour (AID 1224872)
# Outline: as §2
# [11] = qHTS RealTime-Glo MT Cell Viability Assay in HepG2 cells - 8 hour (AID 1224873); also: nearly all actives have a fitted effect of over 55% in size
# Outline: as §4
# [12] = qHTS RealTime-Glo MT Cell Viability Assay in HEK293 cells - 40 hour (AID 1224874); conditions: RealTime-Glo luminescence; max response: stronger effect = lower value; also: nearly all actives have a fitted effect of over 50% in size
# Outline: (§5)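 Tox21 screen in HEK293 using RealTime-Glo MT chemistry, with cells and reagent co-dispensed. Luminescence proportional to viable cell number was captured at intervals during 40 h compound exposure at 37 C.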
# [13] = A CellTox Green Cytotoxicity Assay to monitor cytotoxicity in HEK293 cells - 24 hour (AID 1224875); also: nearly all actives have a fitted effect of over 45% in size
# Outline: as §3
# [14] = A CellTox Green Cytotoxicity Assay to monitor cytotoxicity in HepG2 cells - 16 hour (AID 1224876); also: nearly all actives have a fitted effect of over 45% in size; also: potency is read from the fitted curve at half-maximal effect
# Outline: (§6)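 Nonlytic assay: viable cells exclude the dye, so fluorescence scales with cell death. HepG2 at 600 cells/well, compounds added after 5 h, signal read across 40 h.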
# [15] = qHTS RealTime-Glo MT Cell Viability Assay in HepG2 cells - 32 hour (AID 1224877); also: nearly all actives have a fitted effect of over 55% in size
# Outline: as §1
# [16] = A CellTox Green Cytotoxicity Assay to monitor cytotoxicity in HepG2 cells - 40 hour (AID 1224879); also: nearly all actives have a fitted effect of over 40% in size; also: potency is read from the fitted curve at half-maximal effect
# Outline: as §6
# [17] = qHTS RealTime-Glo MT Cell Viability Assay in HEK293 cells - 0 hour (AID 1224880); also: top concentration of the series differs between compounds; nearly all actives have a fitted effect of over 45% in size
# Outline: as §5
# [18] = A CellTox Green Cytotoxicity Assay to monitor cytotoxicity in HepG2 cells - 24 hour (AID 1224878); also: nearly all actives have a fitted effect of over 45% in size; also: potency is read from the fitted curve at half-maximal effect
# Outline: as §6
# [19] = qHTS assay to identify small molecule antagonists of the estrogen related receptor (ERR) signaling pathway from Tox21 library (AID 1224848); also: nearly all actives have a fitted effect of over 50% in size
# Outline: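 ERR reporter cell line (from NTP) seeded 2,000 cells/well, rested 6 h at 37 C/5% CO2, then pin-dosed with compounds in DMSO. After 18 h at 37 C, ONE-Glo added; luminescence read after 30 min at room temperature.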
# [20] = qHTS assay to identify small molecule agonists of the estrogen related receptor (ERR) signaling pathway from Tox21 library (AID 1224849; calls by dose curve; also: nearly all actives have a fitted effect of over 15% in size); conditions: ERR reporter cell line, ONE-Glo luciferase, 18 h
# Outline: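 Six hours post-seeding at 37 C/5% CO2, ERR cells receive DMSO-solubilised compounds; after 18 h at 37 C, ONE-Glo reagent is applied and luminescence recorded.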
structure (smiles),measurement,setting,value
CCCCOC(=O)CCCCCCCCC(=O)OCCCC,Potency,[1],inactive
same,Potency,[2],inactive
same,outcome,[3],inactive
same,Potency,[4],inactive
same,outcome,[5],inactive
same,Potency,[6],inactive
same,Potency,[7],inactive
same,outcome,[8],inactive
same,Potency,[9],inactive
same,Potency,[10],inactive
same,outcome,[11],inactive
same,max response,[12],14.7% (inactive) and 5.35% (inactive)
same,Potency,[13],inactive
same,Potency,[14],inactive
same,outcome,[15],inactive
same,Potency,[16],inactive
same,Potency,[17],inactive
NC(=O)NO,Potency,[1],inactive
same,Potency,[2],inactive
same,Potency,[4],inactive
same,outcome,[5],inactive
same,Potency,[6],inactive
same,Potency,[7],inactive
same,outcome,[8],inactive
same,Potency,[9],inactive
same,Potency,[10],inactive
same,outcome,[11],inactive
same,max response,[12],19.8% (inactive) and 1.62% (inactive)
same,Potency,[13],inactive
same,Potency,[14],inactive
same,outcome,[15],inactive
same,Potency,[18],inactive
same,Potency,[16],inactive
same,Potency,[17],inactive
Cc1c(N(C)C)c(=O)n(-c2ccccc2)n1C,Potency,[1],inactive
same,Potency,[2],inactive
same,Potency,[4],inactive
same,outcome,[5],inactive
same,Potency,[6],inactive
same,Potency,[7],inactive
same,outcome,[8],inactive
same,Potency,[9],inactive
same,Potency,[10],inactive
same,outcome,[11],inactive
same,max response,[12],8.84% (inactive) and 0.672% (inactive) and 6.67% (inactive)
same,Potency,[13],inactive
same,Potency,[14],inactive
same,outcome,[15],inactive
same,Potency,[16],inactive
same,Potency,[17],inactive
CC(=O)Oc1ccccc1C(=O)O,Potency,[1],inactive
same,Potency,[2],inactive
same,Potency,[4],inactive
same,outcome,[5],inactive
same,Potency,[6],inactive
same,Potency,[7],inactive
same,outcome,[8],inactive
same,Potency,[9],inactive
same,Potency,[10],inactive
same,outcome,[11],inactive
same,max response,[12],-0.0178% (inactive) and 14.7% (inactive) and 2.62% (inactive)
same,Potency,[13],inactive
same,Potency,[14],inactive
same,outcome,[15],inactive
same,Potency,[18],inactive
same,Potency,[16],inactive
same,Potency,[17],inactive
CC1=NN(c2ccccc2)C(=O)C1,Potency,[1],inactive
same,Potency,[2],inactive
same,Potency,[4],inactive
same,outcome,[5],inactive
same,Potency,[6],inactive
same,Potency,[7],inactive
same,outcome,[8],inactive
same,Potency,[9],inactive
same,Potency,[10],inactive
same,outcome,[11],inactive
same,max response,[12],-0.0619% (inactive) and 3.79% (inactive) and -1.74% (inactive)
same,Potency,[13],inactive
same,Potency,[14],inactive
same,outcome,[15],inactive
same,Potency,[18],inactive
same,Potency,[16],inactive
same,Potency,[17],inactive
CCN(CC)CCOC(=O)c1ccc(N)cc1,Potency,[1],inactive
same,Potency,[2],inactive
same,Potency,[4],inactive
same,Potency,[19],inactive
same,"activity change, positive = activation",[20]; at 42.5 µM (top of the series),3.59% (inactive)
same,"activity change, positive = activation",[20]; at 92.4 µM (top of the series),2.93% (inactive)
same,outcome,[5],inactive
same,Potency,[6],inactive
same,Potency,[7],inactive
same,outcome,[8],inactive
same,Potency,[9],inactive
same,Potency,[10],inactive
same,outcome,[11],inactive
same,max response,[12],-6.53% (inactive) and -0.799% (inactive)
same,Potency,[13],inactive
same,Potency,[14],inactive
same,outcome,[15],inactive
same,Potency,[16],inactive
same,Potency,[17],inactive
C=CC(=O)NC(C)(C)CS(=O)(=O)O,Potency,[1],inactive
same,Potency,[2],inactive
same,outcome,[3],inactive
same,Potency,[4],inactive
same,outcome,[5],inactive
same,Potency,[6],inactive
same,Potency,[7],inactive and 43.6 µM (active)
same,outcome,[8],inactive
same,Potency,[9],inactive and 43.6 µM (active)
same,Potency,[10],inactive
same,outcome,[11],inactive
same,max response,[12],-2.52% (inactive) and 4.35% (inactive) and 4.55% (inactive)
same,Potency,[14],inactive and 24.5 µM (active)
same,outcome,[15],inactive
same,Potency,[18],inactive and 24.5 µM (active)
same,Potency,[16],inactive and 43.6 µM (active)
same,Potency,[17],inactive
CC(=O)CCC(C)C,Potency,[1],inactive
same,Potency,[2],inactive
same,outcome,[3],inactive
same,Potency,[4],inactive
same,outcome,[5],inactive
same,Potency,[6],inactive
same,Potency,[7],inactive and 38.9 µM (active)
same,outcome,[8],inactive
same,Potency,[9],inactive and 24.5 µM (active)
same,Potency,[10],inactive
same,outcome,[11],inactive
same,max response,[12],-1.02% (inactive) and 1.57% (inactive)
same,Potency,[14],inactive and 38.9 µM (active)
same,outcome,[15],inactive
same,Potency,[16],inactive and 27.5 µM (active)
same,Potency,[17],inactive
Cc1cccc(Nc2cc(Cl)nc(SCC(=O)O)n2)c1C,Potency,[1],inactive
same,Potency,[2],inactive
same,Potency,[4],inactive
same,outcome,[5],inactive
same,Potency,[6],inactive
same,Potency,[7],inactive
same,outcome,[8],inactive
same,Potency,[9],inactive
same,Potency,[10],inactive
same,outcome,[11],inactive
same,max response,[12],-8.11% (inactive) and -6.81% (inactive) and -0.208% (inactive)
same,Potency,[13],inactive
same,Potency,[14],inactive
same,outcome,[15],inactive
same,Potency,[18],inactive
same,Potency,[16],inactive
same,Potency,[17],inactive
CN/C(=C\[N+](=O)[O-])NCCSCc1ccc(CN(C)C)o1,Potency,[1],inactive
same,Potency,[2],inactive
same,Potency,[4],inactive
same,outcome,[5],inactive
same,Potency,[6],inactive
same,Potency,[7],inactive
same,outcome,[8],inactive
same,Potency,[9],inactive
same,Potency,[10],inactive
same,outcome,[11],inactive
same,max response,[12],4.86% (inactive) and 0.756% (inactive)
same,Potency,[13],inactive
same,Potency,[14],inactive
same,outcome,[15],inactive
same,Potency,[18],inactive
same,Potency,[16],inactive
same,Potency,[17],inactive
CCn1cc(C(=O)O)c(=O)c2ccc(C)nc21,Potency,[1],inactive
same,Potency,[2],inactive
same,Potency,[4],inactive
same,outcome,[5],inactive
same,Potency,[6],inactive
same,Potency,[7],inactive
same,outcome,[8],inactive
same,Potency,[9],inactive
same,Potency,[10],inactive
same,outcome,[11],inactive
same,max response,[12],3.61% (inactive) and -3.49% (inactive) and 2.76% (inactive)
same,Potency,[13],inactive
same,Potency,[14],inactive
same,outcome,[15],inactive
same,Potency,[18],inactive
same,Potency,[16],inactive
same,Potency,[17],inactive
